ELG1 DNA repair = qHTS screen for small molecules that inhibit ELG1-dependent DNA repair in human embryonic kidney (HEK293T) cells expressing luciferase-tagged ELG1; HEK293T ELG1-luciferase reporter, luminescence, 16 h; DNA damage induced by 5-fluorouridine; Potency, µM (doses to about 46.1 µM), for inactives: at the highest dose activity change, negative = inhibition, most hits filed as inhibitors; actives 2.3% (n = 330,000); AID 504467, 2011; also: % is scaled to controls: 0 for no effect and ±100 for the full control effect; nearly all actives have a fitted effect of over 55% in size
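Luminescence from the luciferase reporter, measured 30 min after ONE-Glo reagent at room temperature, was the read-out. Beforehand, 2,000 cells per well were exposed for 16 hr at 37 °C to 5-fluorouridine together with compound or vehicle.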
ELG1 genotox = qHTS screen for small molecules that induce genotoxicity in human embryonic kidney (HEK293T) cells expressing luciferase-tagged ELG1; actives 1.3% (n = 330,000); AID 504466, 2011; HEK293T ELG1-luciferase reporter, luminescence, 16 h; Potency, µM (top dose mostly 46 µM), for inactives: at the top dose activity change, positive = activation, hits mostly activators; also: % of control where 0% means no effect; nearly all actives have a fitted effect of over 60% in size
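HEK293T cells expressing luciferase-tagged ELG1 were treated with compound or DMSO for 16 hr at 37°C. Luciferase activity was then read after 30 min with ONE-Glo at room temperature; rising signal flags genetic stress.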
Rab9 prom act = qHTS Assay for Rab9 Promoter Activators; Huh7 Rab9 promoter-luciferase reporter, luminescence, 24 h; Potency, µM (titrated, usually from 9.22 µM), for the others: at the top dose activation, negative = inhibition, most hits filed as activators; actives 2.8% (n = 320,000); AID 485297, 2010; also: % of control where 0% means no effect; nearly all actives have a fitted effect of over 60% in size
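Measured in stably transfected Huh7 cells bearing a Rab9 promoter–luciferase construct: 24 h compound treatment at 37 °C, followed by luminescence detection.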
FLuc counter = qHTS profiling assay for firefly luciferase inhibitor/activator using purifed enzyme and Km concentrations of substrates (counterscreen for miR-21 project). actives 6.9% (n = 360,000). Luciferin 4-monooxygenase (Photinus pyralis), P08659. Potency, µM (titrated, usually from 57.5 µM), without a hit: at the highest dose activity change, negative = inhibition, hits mostly inhibitors. purified FLuc, Km substrates, luminescence inhibition;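 also: plate controls were vehicle for no effect and reference inhibitor for full effect; nearly all actives have a fitted effect of over 55% in size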
Target sequence (P08659 whole entry, looked up): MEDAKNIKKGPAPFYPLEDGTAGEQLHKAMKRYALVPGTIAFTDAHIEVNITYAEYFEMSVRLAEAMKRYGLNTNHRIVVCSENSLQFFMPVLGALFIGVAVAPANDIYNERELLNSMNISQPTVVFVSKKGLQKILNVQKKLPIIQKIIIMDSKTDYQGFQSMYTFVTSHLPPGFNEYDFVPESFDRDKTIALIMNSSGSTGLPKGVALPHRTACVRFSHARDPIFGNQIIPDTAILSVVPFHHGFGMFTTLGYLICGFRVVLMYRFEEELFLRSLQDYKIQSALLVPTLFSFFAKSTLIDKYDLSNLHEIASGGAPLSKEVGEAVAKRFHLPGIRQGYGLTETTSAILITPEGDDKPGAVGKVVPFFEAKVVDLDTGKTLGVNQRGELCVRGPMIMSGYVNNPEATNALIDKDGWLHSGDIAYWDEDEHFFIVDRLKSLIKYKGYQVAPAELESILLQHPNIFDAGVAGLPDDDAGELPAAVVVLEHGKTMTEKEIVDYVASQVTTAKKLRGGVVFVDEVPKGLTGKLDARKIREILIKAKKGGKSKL
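Biochemical qHTS of compounds, final roughly 60 µM downward over six points, against 10 nM purified firefly luciferase using Km concentrations of substrates (10 uM D-luciferin, 10 uM ATP) in Tris acetate pH 7.5 buffer; luminescence output.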
NPC1 promoter act = qHTS Assay for NPC1 Promoter Activators; AID 485313, 2010; Huh7 NPC1 promoter luciferase reporter, 24 h; Potency, µM (doses to about 9.22 µM), inactives show at the highest dose activation, hits mostly activators; actives 2.4% (n = 320,000); also: % of control where 0% means no effect; nearly all actives have a fitted effect of over 60% in size
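Stable NPC1-promoter luciferase Huh7 line; cpd (DMSO) 24 h, 37 °C, 5% CO2; Amplite luciferase reagent 10 min RT; luminescence readout. qHTS format.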
SMN2 splice enh = qHTS Assay for Enhancers of SMN2 Splice Variant Expression | HEK293 SMN2-luciferase splicing reporter, luminescence, 30-36 h | AID 1458, 2008 | Potency, µM (highest dose often 46.1 µM), for the others: top-dose activity change, positive = activation, actives largely listed as activators | actives 2.8% (n = 210,000); also: % of control where 0% means no effect; nearly all actives have a fitted effect of over 55% in size
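HEK293 cells carry an SMN2 […]–luciferase reporter in which exon 7 inclusion puts luciferase in frame. Cells were plated 10-12 h before compound addition, then incubated 30-36 h at 37C. ONE-Glo luminescence was read; sodium butyrate at 4.5 mM final served as control.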
ELG1 FLuc counter = qHTS screen for small molecules that inhibit ELG1-dependent DNA repair: Hit Confirmation in Cell-Based Luciferin Assay; cell-free firefly luciferase luminescence counter-screen, ViewLux; shares compounds with ELG1 DNA repair; Potency, µM (top dose mostly 46.1 µM), for inactives: at the highest dose activity change, negative = inhibition, actives largely listed as inhibitors; actives 3% (n = 350); AID 624247, 2012; also: % is scaled to controls: 0 for no effect and ±100 for the full control effect
ELG1-Luc inh = HTS assay for small molecules that inhibit ELG1-dependent DNA repair in human embryonic kidney (HEK293T) cells expressing luciferase-tagged ELG1: Hit Confirmation; shares compounds with ELG1 DNA repair; HEK293T ELG1-luciferase levels, luminescence; cells co-treated with 5-fluorouridine; Potency, µM (highest dose often 46.1 µM), for the others: top-dose activity change, negative = inhibition, actives largely listed as inhibitors; actives 68% (n = 670); also: % is scaled to controls: 0 for no effect and ±100 for the full control effect; nearly all actives have a fitted effect of over 55% in size
ELG1-Luc MMS = inhibits ELG1-dependent repair under MMS stimulation in HEK293T cells; shares compounds with ELG1 DNA repair; Potency, µM (titrated, usually from 46.1 µM), inactives show at the highest dose activity change, negative = inhibition, actives largely listed as inhibitors; HEK293T luciferase-tagged ELG1 level, MMS stimulated; actives 53% (n = 670); also: % is scaled to controls: 0 for no effect and ±100 for the full control effect; nearly all actives have a fitted effect of over 60% in size
ELG1 5-FU = qHTS screen for small molecules that inhibit ELG1-dependent DNA repair: Hit Confirmation with 5FU Viability. 670 tested, under 10 active. shares compounds with ELG1 DNA repair. cell viability with 5-FU, ELG1-dependent repair. Potency, µM (titrated, usually from 46.1 µM), inactives show at the top dose activity change, negative = viability loss, hits mostly cytotoxic. AID 624250, 2012;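 also: ELG1-luc HEK293T cells cotreated with 5-fluorouridine at 10 µM final; viability measured 16 h after compound addition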
ELG1 MMS viab = qHTS screen for small molecules that inhibit ELG1-dependent DNA repair: Hit Confirmation with MMS Viability | Cell viability with MMS, ELG1-dependent DNA repair | shares compounds with ELG1 DNA repair | Potency, µM (series often up to 46.1 µM), for the others: top-dose activity change, negative = viability loss, actives largely listed as cytotoxic | AID 624251, 2012 | actives 33% (n = 670);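 also: ELG1-luc HEK293T cells co-treated with 10 µM MMS; viability read 16 h after compound addition; % is scaled to controls: 0 for no effect and ±100 for the full control effect; nearly all actives have a fitted effect of over 60% in size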
ELG1 unstim viab = qHTS screen for small molecules that inhibit ELG1-dependent DNA repair: Hit Confirmation with Unstimulated Viability Assay. shares compounds with ELG1 DNA repair. cell viability counter-screen, unstimulated, luminescence. Potency, µM (titrated, usually from 45.9 µM), without a hit: at the highest dose activity change, negative = loss of viability, hits mostly cytotoxic. actives 8% (n = 900). AID 624252, 2012;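 also: compound exposure lasted 16 hours before reading; % is scaled to controls: 0 for no effect and ±100 for the full control effect; nearly all actives have a fitted effect of over 55% in size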
FLuc biochem = qHTS screen for small molecules that inhibit ELG1-dependent DNA repair: Hit Confirmation in Biochemical Luciferin Assay. actives 10% (n = 350). purified firefly luciferase, luminescence counter-screen. AID 624253, 2012. Potency, µM (series often up to 57.5 µM), for the others: at the top dose activity, negative = inhibition, hits mostly inhibitors. shares compounds with ELG1 DNA repair; also: % is scaled to controls: 0 for no effect and ±100 for the full control effect
The depositor's hits bear a star; ? = inconclusive; . = no result given; [ ] = remark or other dose. This is a sample that favours compounds with a hit; in the whole collection about 9.4% have one here. Calls follow the shape of the dose curve; as a rule, active = well fitted curve in the direction sought with a large enough effect; inconclusive = small, poorly fitted or top-dose-only effect, or another doubt; inactive = no such curve, though single readings can be large; an effect the other way counts as inactive or inconclusive. Potency is read from the fitted curve at half-maximal effect.

SMILES	ELG1 DNA repair	ELG1 genotox	Rab9 prom act	FLuc counter	NPC1 promoter act	SMN2 splice enh	ELG1 FLuc counter	ELG1-Luc inh	ELG1-Luc MMS	ELG1 5-FU	ELG1 MMS viab	ELG1 unstim viab	FLuc biochem
Cc1nc2sc3c(NCc4ccco4)ncnc3c2c2c1COC(C)(C)C2	2.59µM*	-1.7%	-5.5%	2.2%	-2.0%	-4.9%	-6.7%	3.54µM*	22.3µM*	?	-11.2%	?	-3.8%
COc1ccc2cc3c(N)nn(C(=O)c4ccccc4Cl)c3nc2c1	0.651µM*	-7.7%	10.7%	?	-0.5%	-47.1%	?	0.792µM*	3.97µM*	7.4%	-1.1%	?	-8.5%
CC(=O)NC(CC(=O)Nc1ccc(S(=O)(=O)Nc2nccs2)cc1)c1ccccc1 (centres undefined)	0.517µM*	2.1%	-5.8%	4.0%	-1.0%	.	6.4%	?	-5.8%	4.9%	10.6%	5.3%	1.6%
COc1cc(C(=O)Nc2cccc(S(=O)(=O)NCc3ccco3)c2)cc(OC)c1OC	?	7.1%	-2.9%	1.1%	-3.4%	.	.	.	.	.	.	.	.
CCC(C)NC(=O)c1ccc2nc(-c3ccc(OC)c(OC)c3)c(-c3ccc(OC)c(OC)c3)nc2c1 (centres undefined)	0.517µM*	-6.1%	-2.4%	1.4%	-3.3%	.	8.7%	1.58µM*	-16.7%	?	-8.1%	?	-5.3%
CCC(CO)Oc1cc(NCc2ccccc2O)c2ncn(C(C)C)c2c1 (centres undefined)	2.31µM*	-6.2%	.	.	.	.	.	8.88µM*	4.45µM*	5.5%	4.45µM*	?	.
CC(=O)N1CCC2(CCCN(Cc3cc(C(F)(F)F)cc(C(F)(F)F)c3)C2)CC1	.	.	.	.	.	-16.4%	.	.	.	.	.	.	.
CCOc1ccc(C2CC(=O)c3c([nH]c(C(=O)OCCOc4ccccc4)c3C)C2)cc1 (centres undefined)	.	.	.	-6.6%	.	0.6%	.	.	.	.	.	.	.
CCOc1ccc(N(C)S(=O)(=O)c2ccc3c(c2)C(C)(C)C(=O)N3C)cc1	.	.	.	-0.9%	.	.	.	.	.	.	.	.	.
O=C(NC1CCCC1)c1cc(-c2cccs2)on1	?	9.2µM*	2µM*	4.78µM*	1.58µM*	?	.	.	.	.	.	-11.8%	.
CC(=O)c1c(C)[nH]c(C(=O)Nc2cccc(S(=O)(=O)N3CCCC3)c2)c1C	?	16.4µM*	.	.	.	.	.	.	.	.	.	?	.
COc1ccc2sc(N(Cc3cccnc3)C(=O)c3cccs3)nc2c1	.	.	.	-14.6%	.	.	.	.	.	.	.	.	.
Cc1ccc2oc(NC(=O)N3CCOCC3)cc(=O)c2c1	3.55µM*	-2.6%	2.2%	-4.5%	3.1%	9.7%	.	18.6%	14.9%	-2.8%	-5.5%	-12.7%	.
CCOc1ccc(CCNC(=O)CCn2c(=O)c3cccn3c3ccc(F)cc32)cc1OCC	.	.	.	-11.1%	.	.	.	.	.	.	.	.	.
O=C(NCCCN1CCOCC1)c1cc(-c2cccs2)on1	?	?	?	-9.3%	28.4%	-10.9%	.	.	.	.	.	.	.
Cc1cc(C(=O)C(C)Cl)c(C)n1Cc1ccco1 (centres undefined)	-5.6%	-2.6%	4.9%	-1.4%	-1.6%	-10.9%	.	.	.	.	.	.	.
COc1ccc(NC(=O)c2cc(-c3cc(OC)c(OC)c(OC)c3)nc3ccccc23)cc1OC	1.83µM*	-7.1%	2.8%	?	3.8%	.	.	1.12µM*	19.9µM*	?	?	-13.5%	.
O=C(Nc1nc(-c2ccccn2)cs1)c1ccc(S(=O)(=O)N2CCCCC2)cc1	0.651µM*	-11.8%	-15.2%	-14.1%	-43.3%	.	?	36.3µM*	25.7µM*	10.6%[92.2 µM]	36.3µM*	?	-11.3%[115 µM]
CC(=O)OCC1=C[C@H]2[C@@H]3C(C)(C)[C@]3(OC(C)=O)C[C@@H](C)[C@]2(O)[C@@H]2C=C(C)C(=O)[C@@]2(O)C1	.	.	.	.	.	.	.	.	.	.	.	?	.

From PubChem
